The record followed here is PubChem BioAssay (Tox21).

A number with no mark means an inactive call. Records with an inconclusive call do not appear. Calls of active or inactive are those of the source. Unless noted, calls follow the shape of the dose curve; as a rule, active = well fitted curve in the direction sought with a large enough effect in the repeat runs; inconclusive = weak or mixed curves; inactive = no such curve, though single readings can be large; an effect the other way counts as inactive or inconclusive.

The nature of assay [1]: qHTS assay for small molecule agonists of the p53 signaling pathway (AID 651631; calls by dose curve; also: nearly all actives have a fitted effect of over 15% in size). The essentials:
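Quantitative high-throughput format: 4,000 p53RE-bla HCT-116 cells/well, 5 h pre-incubation, 16 h compound exposure at 37 °C, 2 h room-temperature substrate step, fluorescence intensity measured.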

Assay [2] in a line: qHTS assay for small molecule agonists of the p53 signaling pathway - cell viability (AID 651633; calls by dose curve;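 also: p53RE-bla HCT reporter cells with a stable beta-lactamase p53 reporter; series mostly up to about 83 µM; nearly all actives have a fitted effect of over 30% in size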). The essentials: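 p53RE-bla cells were treated with compound for 16 hours at 37 C. Cytotoxicity was then measured as CellTiter-Glo luminescence after 30 min at room temperature.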
On the technique in general: qHTS replaces the single test concentration by a dilution series.

Assay [3] in a line: qHTS assay for small molecules that induce genotoxicity in human embryonic kidney cells expressing luciferase-tagged ATAD5 - cell viability (AID 651634; calls by dose curve; also: nearly all actives have a fitted effect of over 25% in size; also: potency is read from the fitted curve at half-maximal effect). The method in brief: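 Here HEK293T cells with the ATAD5 luciferase reporter are incubated with test compounds for 15.5 hr, and cytotoxicity is then gauged by measuring protease activity in live cells using fluorescence.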
Assay [4] can be described thus: qHTS assay for small molecule disruptors of the mitochondrial membrane potential - cell viability (AID 720634; calls by dose curve;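 also: human HepG2 liver cancer cells; series mostly up to about 83 µM; nearly all actives have a fitted effect of over 20% in size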). The method in brief:
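Viability of HepG2 cells is scored from ATP content by luminescence; cells are exposed to compound for 1 hr at 37 C and 5% CO2, then dosed with m-MPI dye before the CellTiter-Glo reagent.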

Assay [5] in a line: qHTS assay for small molecule disruptors of the mitochondrial membrane potential (AID 720635). The method in brief:
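HepG2 cells exposed to compound 1 hr at 37C, then Mito-MPS dye 30 min. Ratio read of aggregate (540/590 nm) versus monomer (490/535 nm) fluorescence.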

Assay [6] in a line: qHTS assay to test for compound auto fluorescence at 590 nm (red) in HepG2 cells (AID 720674). The essentials: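 HepG2 cells, 2,000 per well in MEM with 10% FBS, attached overnight at 37 C, then got 23 nL compound or DMSO. After 1 hr at 37 C, 5% CO2, red fluorescence was read at 540/590 nm against Rose Bengal sodium as reference.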
The nature of assay [7]: qHTS assay to test for compound auto fluorescence at 535 nm (green) in HepG2 cells (AID 720675).
A short description of assay [8]: qHTS assay to test for compound auto fluorescence at 460 nm (blue) in HEK293 cells (AID 720678). The method in brief: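 HEK293 cells (2,000 per well, medium with 10% dialyzed FBS) attached for 4-5 hr at 37C, then received compound and stood overnight at 37C, 5% CO2. Blue fluorescence was read at Ex/Em 405/460 nm and expressed relative to triamterene.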
Assay [9] in a line: qHTS assay to test for compound auto fluorescence at 590 nm (red) in HEK293 cells (AID 720679). The essentials:
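HEK293 cells (2,000/well, medium with 10% dialyzed FBS) attached for 4-5 hr at 37C, received 23 nL compound and were incubated overnight at 37C, 5% CO2. Red fluorescence was then read at 540/590nm Ex/Em, referenced to Rose Bengal sodium.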

Assay [10] can be described thus: qHTS assay for small molecules that induce genotoxicity in human embryonic kidney cells expressing luciferase-tagged ATAD5 (AID 651632). Also: nearly all actives have a fitted effect of over 15% in size. The method in brief: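 DMSO vehicle served as the control. HEK293T reporter cells, 16 hr at 37C, then 30 min Amplite at room temperature; ATAD5 induction is measured as luciferase activity.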
% is scaled to controls: 0 for no effect and ±100 for the full control effect.

Turning to `COc1cc([N+](=O)[O-])ccc1N`, the compound was classed as inactive in [1], in [2], in assay [4], in assay [6], in assay [7] and in assay [8]. Further, the result in assay [9] was inactive. The Potency in [3] was 54.5 µM (active). In addition, in [5], the Potency result was “inactive”.
On to `C=C(C)[C@@H]1CC[C@@H](C)C[C@@H]1O`, for which the outcome in assay [1], in assay [2], in [4], in [6], in assay [7] and in assay [8] was inactive. Besides, the result in assay [9] was inactive. The Potency result in assay [3] was “inactive”.
Turning to `CC(=O)OC(C)(C)Cc1ccccc1`, the compound was called inactive in [1], in assay [2], in [4], in assay [6], in [7] and in [8]. For the same compound, the call in assay [9] was inactive. Further, the Potency entry in assay [3] and in assay [5] was “inactive” throughout.
As for `CCOC(=O)OCC/C(SC(=O)OCC)=C(\C)N(C=O)Cc1cnc(C)nc1N`, the call in [1], in assay [2], in assay [4], in [6], in [7] and in [8] was inactive. Further, the outcome in assay [9] was inactive. Further, the Potency result in assay [3] and in [5] was “inactive” throughout.
In the case of `NC(=O)C1(N2CCCCC2)CCN(CCCC(=O)c2ccc(F)cc2)CC1`, the call in assay [1], in [2], in assay [4], in assay [6], in assay [7] and in assay [8] was inactive. The outcome in assay [9] was inactive. The Potency entry in assay [5] was “inactive”.
Turning to `CC(=O)OC(C)c1ccccc1` (stereo not drawn), the outcome in assay [1], in assay [2], in assay [4], in assay [6], in assay [7] and in assay [8] was inactive. Moreover, the call in assay [9] was inactive. Further, in [5], the Potency result was “inactive”.
For the compound `O=C(O)Cc1cccc(-c2cc(CCCCCCc3ccc(O[C@H]4O[C@H](CO)[C@@H](O)[C@H](O)[C@@H]4O)c(-c4cccc(CC(=O)O)c4)c3)ccc2O[C@H]2O[C@H](CO)[C@@H](O)[C@H](O)[C@@H]2O)c1`, the call in [1], in assay [2], in assay [4], in assay [6], in [7] and in assay [8] was inactive. The compound was classed as inactive in assay [9]. Besides, the Potency entry in assay [3] is “inactive”.
Regarding `O=C(O)CCNC(=O)c1ccccc1`, the result in assay [1], in assay [2], in assay [4], in assay [6], in assay [7] and in assay [8] was inactive. The compound was called inactive in assay [9]. Further, the Potency result in [3] and in assay [5] was “inactive” each time.
In the case of `CCCCOC(=O)[C@@H](C)Oc1ccc(Oc2ccc(C(F)(F)F)cn2)cc1`, the compound was called inactive in assay [1], in [2], in assay [6], in [7], in [8] and in [9]. The Potency result in assay [3] and in [5] was “inactive” each time.
As to `COCC(=O)Nc1c(I)c(C(=O)NCC(O)CO)c(I)c(C(=O)N(C)CC(O)CO)c1I` (stereo not drawn), the compound was classed as inactive in assay [1], in [2] and in assay [4]. The Potency result in assay [3] is “inactive”. For the same compound, the fluorescence, relative to Rose Bengal in assay [6] was -0.339% [at 18.6 µM]. Also, the fluorescence, % of fluorescein control in assay [7] is 0.0261% [at 18.6 µM]. Moreover, the fluorescence, % of triamterene in assay [8] was -0.157% [at 18.6 µM]. Moreover, in assay [9], the fluorescence, % of fluorescent control is 0.231% [at 18.6 µM].
Take `C[C@H](CCC(=O)NCC(=O)O)[C@H]1CC[C@H]2[C@@H]3[C@H](O)C[C@@H]4C[C@H](O)CC[C@]4(C)[C@H]3C[C@H](O)[C@]12C`: the result in [1], in assay [2], in [4], in assay [6], in [7] and in [8] was inactive. Further, the compound was classed as inactive in assay [9]. Also, the Potency result in [3] and in assay [5] was “inactive” throughout.
Regarding `C=C(C)C(=O)OC`, the result in assay [1], in [2], in [4], in assay [6], in assay [7] and in assay [8] was inactive. Further, the compound was called inactive in assay [9]. Moreover, the Potency result in [3] and in [5] was “inactive” throughout.
For `O=CN1CCOCC1`, the outcome in assay [1], in assay [2], in assay [4], in assay [6], in assay [7] and in assay [8] was inactive. The call in [9] was inactive. For the same compound, in assay [3], the Potency result is “inactive”.
For `CCCCCCCCOC(C)=O`, the compound was called inactive in assay [1], in assay [2], in assay [4], in assay [6], in assay [7] and in assay [8]. Further, the outcome in assay [9] was inactive. Further, the Potency entry in assay [3] is “inactive”.
As to `COCCOCCOCCOC`, the compound was called inactive in assay [1], in assay [2], in [4], in assay [6], in assay [7] and in assay [8]. Further, the call in assay [9] was inactive. Further, the Potency result in assay [3] and in assay [5] was “inactive” throughout.
On to `C=CC(C)(O)CC/C=C(\C)CC` (stereo not drawn), for which the compound was classed as inactive in assay [1], in assay [10], in assay [4], in assay [6], in assay [7] and in assay [8]. The outcome in assay [9] was inactive.
For the compound `CCN(CCO)c1cccc(C)c1`, the compound was classed as inactive in assay [1], in [2], in assay [4], in assay [6], in [7] and in [8]. Further, the compound was called inactive in assay [9]. Besides, the Potency result in assay [3] and in assay [5] was “inactive” throughout.
For `CCNC(=O)/C=C/c1cccc(Br)c1`, the outcome in [1], in assay [10], in assay [4], in assay [6], in assay [7] and in [8] was inactive. Besides, the compound was called inactive in assay [9].
Turning to `CCS(=O)(=O)CCn1c([N+](=O)[O-])cnc1C`, the call in assay [1], in assay [2] and in assay [4] was inactive. Also, the Potency entry in [3] and in assay [5] was “inactive” each time. Further, in assay [6], the fluorescence, relative to Rose Bengal was 0.187% [at 18.6 µM]. Besides, the fluorescence, % of fluorescein control in assay [7] is -0.217% [at 18.6 µM]. Also, the fluorescence, % of triamterene in [8] is -0.271% [at 18.6 µM]. The fluorescence, % of fluorescent control in assay [9] was 0.0006% [at 18.6 µM].
`COc1ccc(OC)c(NC(=O)CC(C)=O)c1`: the outcome in [1], in assay [2], in assay [4], in [6], in assay [7] and in [8] was inactive. Moreover, the compound was called inactive in assay [9].
Regarding `CCN(CCC#N)c1ccccc1`, the result in assay [10], in [2], in [4], in [6], in [7] and in [8] was inactive. Also, in assay [9], the outcome was inactive. In addition, in assay [3], the Potency entry was “inactive”.
Consider `N#CCCOCCOCCC#N`, for which the compound was called inactive in assay [10], in assay [2], in [4], in [6], in assay [7] and in [8]. For the same compound, the compound was classed as inactive in [9]. Moreover, the Potency entry in [3] was “inactive”.
As for `CC(C)(C)NCCO`, the result in assay [10], in [2], in [4], in assay [6], in assay [7] and in [8] was inactive. Further, the compound was called inactive in assay [9].
As for `CC1=CC[C@H](CC=O)C1(C)C`, the compound was called inactive in assay [10], in [2], in assay [4], in assay [6], in assay [7] and in assay [8]. Further, in assay [9], the call was inactive. Besides, the Potency entry in assay [3] and in assay [5] was “inactive” each time.
